Results: PubChem BioAssay (NCI)
Compounds without any hit were thinned out: in the full panel of roughly 83,000, 20% have a hit.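 Percent growth is the endpoint: 0 to 100 indicates growth inhibition (40 means 60% inhibition), 0 means no net growth, and negative values indicate cell death.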 Calls of active or inactive are those of the source. Rule for the calls: active = growth percent below 10; inactive = the rest.

Experiments:
Experiment in all cases: NCI-60 one-dose screen, 48 h (100 = growth as untreated, 0 = no growth, -100 = all killed)
Conditions in all cases: 10 µM unless noted
[1] = system: DU-145 prostate
[2] = system: K-562 leukemia
[3] = system: MALME-3M melanoma
[4] = system: MDA-MB-231 breast
[5] = system: RXF 393 renal
[6] = system: SF-268 CNS
[7] = system: SF-295 CNS
[8] = system: SF-539 CNS
[9] = system: UACC-257 melanoma
[10] = system: M14 melanoma
[11] = system: HCT-15 colon
[12] = system: HT29 colon
[13] = system: SNB-75 CNS
[14] = system: SNB-19 CNS
[15] = system: U251 CNS
[16] = system: PC-3 prostate
[17] = system: SK-MEL-5 melanoma
[18] = system: UACC-62 melanoma
[19] = system: LOX IMVI melanoma
[20] = system: SK-MEL-28 melanoma

Measured: growth

O=C(OCc1ccc2c(Br)cc(Br)c(O)c2n1)N1CCN(C(=O)c2cc3ccccc3[nH]2)CC1
inactive: [1] 48.9% | [2] 21.7% | [3] 51.5% | [4] 46.3% | [5] 41% | [6] 31.6% | [7] 21.3% | [8] 47.9% | [9] 31.5% | [10] 30% | [11] 19.6% | [12] 59.6% | [13] 40.5% | [14] 31.6% | [15] 12.9% | [16] 27.5% | [17] 35.5% | [18] 19% | [19] 28.7% | [20] 58.1%

O=C1/C(=C/c2cccc(Br)c2)COc2ccc(O)c(O)c21
active: [1] -7.02% | [3] -44.9% | [4] -26.7% | [5] -56.5% | [6] -23.9% | [8] -85.4% | [10] -5.09% | [11] -7.69% | [12] 2.91% | [14] 1.36% | [15] -85.3% | [16] -35.1% | [18] -72.2% | [19] -90.8% | [20] -17.2%
inactive: [2] 10.3% | [7] 34.8% | [9] 10.9% | [13] 15.1% | [17] 23.3%

O=C(OCC(O)(CO)C(=O)NC12CC3CC(CC(C3)C1)C2)c1ccc(Cl)cc1 (stereo not given)
inactive: [1] 108% | [2] 91.4% | [3] 103% | [4] 101% | [5] 101% | [6] 99.7% | [7] 93.1% | [8] 107% | [9] 99.2% | [10] 98.7% | [11] 104% | [12] 94.8% | [13] 97.6% | [14] 96.2% | [15] 93.5% | [16] 93.7% | [17] 101% | [18] 97.4% | [19] 95.2% | [20] 113%

CCCC1Cc2cc(-n3nc(C)c4c3CC(C)(C)CC4=O)cc(NC3CCC(O)CC3)c2C(=O)N1 (stereo not given)
active: [4] -15.1% | [18] 6.33% | [19] 5.91%
inactive: [1] 53.7% | [2] 14.3% | [3] 12.3% | [5] 65.3% | [6] 65.3% | [7] 21% | [8] 34.4% | [9] 37.1% | [10] 33.7% | [11] 26.1% | [12] 11.6% | [13] 66.6% | [14] 50% | [15] 41.5% | [16] 42.8% | [17] 40.7% | [20] 31.5%

CCOc1ccc(-c2cc(C3(S(=O)(=O)c4ccc(C)cc4)CC=CC3)on2)cc1
inactive: [1] 101% | [2] 70.9% | [3] 83.6% | [4] 91.8% | [5] 93.6% | [6] 98.6% | [7] 90% | [8] 98.6% | [9] 74.9% | [10] 107% | [11] 75.3% | [12] 77.7% | [13] 97.3% | [14] 95.4% | [15] 89.4% | [16] 75.2% | [17] 69.8% | [18] 66.7% | [19] 91.1% | [20] 115%

N#Cc1c(-c2ccc(F)cc2)cc(-c2cccc(Cl)c2)[nH]c1=O
active: [8] 9.45% | [13] -25.5%
inactive: [1] 73.9% | [2] 56.2% | [3] 70.1% | [4] 60.7% | [5] 51.7% | [6] 41.9% | [7] 71.4% | [9] 93.8% | [10] 82.3% | [11] 58.1% | [12] 110% | [14] 42.7% | [15] 39.5% | [16] 72.7% | [17] 70.1% | [18] 40.9% | [19] 63.6% | [20] 83.9%

Oc1ccc(C2OCCO2)c2cccnc12
inactive: [1] 56.7% | [2] 17.3% | [3] 49% | [4] 46.6% | [5] 77% | [6] 31.1% | [7] 86.9% | [8] 36% | [9] 79.2% | [10] 25.8% | [11] 32% | [12] 78.3% | [13] 80.6% | [14] 64.4% | [15] 27.4% | [16] 32% | [17] 48.4% | [18] 51.4% | [19] 38.4% | [20] 63.4%

Cc1cc([N+](=O)[O-])ccc1NC(=O)c1ccc2c(c1)nc(-c1ccccc1)n2C1CCCCC1
inactive: [1] 105% | [2] 49.9% | [3] 80.4% | [4] 84.4% | [5] 96.5% | [6] 77.1% | [7] 80.5% | [8] 92.2% | [9] 92.4% | [10] 74.9% | [11] 51.9% | [12] 44.5% | [13] 80.9% | [14] 119% | [15] 91.4% | [16] 77.4% | [17] 62.3% | [18] 95% | [19] 64% | [20] 117%

CC(=O)c1c(/C=C/c2ccc(C)cc2)c2ccccc2[nH]c1=O
inactive: [1] 94.9% | [2] 90.6% | [3] 121% | [4] 91.7% | [5] 104% | [6] 75.5% | [7] 103% | [8] 86.2% | [9] 81.1% | [10] 104% | [11] 102% | [12] 105% | [13] 73.7% | [14] 73.5% | [15] 86% | [16] 81.2% | [17] 95.9% | [18] 80.7% | [19] 84.7% | [20] 110%

COc1ccc(NC(=O)c2ccc(Cl)cc2Cl)cc1
inactive: [1] 95.1% | [2] 99% | [3] 104% | [4] 109% | [5] 108% | [6] 100% | [7] 102% | [8] 98.9% | [9] 96.8% | [10] 93.3% | [11] 94% | [12] 100% | [13] 89.9% | [14] 104% | [15] 92.2% | [16] 98.8% | [17] 92.3% | [18] 96.3% | [19] 98.2% | [20] 105%

O=C(Nc1ccccc1)Nc1ccccc1CNc1nc(Nc2ccc(OCCN3CCCC3)cc2)ncc1Cl
active: [2] 7.08% | [19] -68.3%
inactive: [1] 88% | [3] 71.2% | [4] 41.9% | [5] 33.7% | [6] 72.5% | [7] 73.3% | [8] 31% | [9] 75.3% | [10] 61.2% | [11] 41.4% | [12] 13.8% | [13] 90% | [14] 70.6% | [15] 38.7% | [16] 76.1% | [17] 57.2% | [18] 86.1% | [20] 78.5%

Cc1ccccc1NC(=O)c1sc2nc3c(cc2c1N)CCCC3
inactive: [1] 25.2% | [2] 17.6% | [3] 53.9% | [4] 52.5% | [5] 14.2% | [6] 49.6% | [7] 16.4% | [9] 40.7% | [10] 27% | [11] 25% | [13] 37.8% | [14] 30.9% | [15] 23% | [16] 29.9% | [17] 20.5% | [18] 27.6% | [19] 40.5% | [20] 75.1%
active: [8] 8.72% | [12] 7.53%

Cc1ccc(S(=O)(=O)c2nc(-c3ccccc3)oc2S(C)=O)cc1 (stereo not given)
active: [2] -31.1% | [3] -76.8% | [4] 4.23% | [5] -33.4% | [8] -22% | [10] -80.6% | [11] -53.1% | [12] -31.8% | [19] -87.7% | [20] -63.2%
inactive: [1] 47.3% | [6] 55.9% | [7] 84.3% | [9] 46.5% | [13] 66.7% | [14] 68.9% | [15] 45.1% | [16] 22.3% | [17] 44.4% | [18] 50.6%

COc1ccc(NC(=O)c2ccc(NC3=C(c4ccc(Cl)cc4)C(=O)NC3=O)cc2)cc1
inactive: [1] 91.4% | [2] 79% | [3] 86.9% | [4] 84.8% | [5] 84.4% | [6] 83.8% | [7] 86.8% | [8] 92.4% | [9] 85.9% | [10] 102% | [11] 75.1% | [12] 66.7% | [13] 85.7% | [14] 91.8% | [15] 82.3% | [16] 64.3% | [17] 80.8% | [18] 81.6% | [19] 87.7% | [20] 101%

CCN1CCN(C(=O)[C@]23CC[C@@H](C)[C@H](C)[C@@H]2C2=CC[C@@H]4[C@@]5(C)C/C(=C/c6ccncc6)C(=O)C(C)(C)[C@@H]5CC[C@@]4(C)[C@]2(C)CC3)CC1
inactive: [1] 41.8% | [6] 49% | [7] 28.5% | [9] 25.6% | [10] 25.4% | [13] 19.5% | [14] 47.3% | [15] 15.2% | [16] 19.3% | [18] 43.1%
active: [2] 9.31% | [3] -9.75% | [4] 2.96% | [5] -18.7% | [8] -80.2% | [11] -53.2% | [12] 1.6% | [17] -12.3% | [19] -95.3% | [20] -45.7%
